Hit rate of the full screen: of about 330,000 compounds, about 7,700 (2.3%) were called active. Not shown: some 26% with an inconclusive outcome. The sample holds actives, similar compounds and a random draw of the others, so the mix is not that of the screen. Calls follow the shape of the dose curve; as a rule, active = well fitted inhibition curve with a large enough effect; inconclusive = small, poorly fitted or top-dose-only effect, or effect the other way; inactive = flat fitted curve, though single readings scatter.
Assay: qHTS screen for small molecules that inhibit ELG1-dependent DNA repair in human embryonic kidney (HEK293T) cells expressing luciferase-tagged ELG1; also: nearly all actives have a fitted effect of over 55% in size
Details: HEK293T ELG1-luciferase reporter, luminescence, 16 h, DNA damage induced by 5-fluorouridine; series mostly up to 46.1 µM; activity change, negative = inhibition: at the top concentration
Text: NIH Molecular Libraries Probe Production Network [MLPCN] NIH Chemical Genomics Center [NCGC] MLPCN Grant: 1 R03 MH092164-01 Assay Provider: Kyungjae Myung, NHGRI, NIH Keywords: MLPCN, qHTS, NCGC, genotoxicity, cancer Assay Overview: Cancer cells divide rapidly compared to normal cells in the body. During cell division, cancer cells need to duplicate their genome by DNA replication. The failure of genome duplication leads to cancer cells' death. Therefore, inhibitors of DNA replication could specifically kill cancer cells. Based on this concept, many chemotherapeutic agents were developed and have been used to treat cancer patients. However, there are a limited number of agents available in the clinical setting, and some of those that do exist have low efficacy and severe side effects. Therefore, if we can find the compounds that effectively block DNA replication either by directly damaging DNA or by inhibiting other cellular mechanisms, the options for cancer treatment will be broadened. With this in mind, we developed a quantitative high-throughput ELG1-luciferase reporter gene assay. Small molecules that specifically block ELG1 function in response to DNA damage can be identified by monitoring the suppression of luciferase activity. Since ELG1 defines a pathway for repairing DNA damage, agents blocking ELG1 function can be used to sensitize cancer cells to chemotherapeutic agents whose mechanism of action involves the induction of DNA damage.
Assay Protocol Summary: For genotoxicity screening, 2,000 cells in 4 uL/well were dispensed into white, solid-bottom 1536-well plates using a solenoid-based dispenser. Following transfer of 1 uL 5-Fluorouridine and 23 nL compound or DMSO vehicle by a pin tool, the plates were incubated 16 hr at 37 °C and 5% CO2. 5 ul ONE-Glo (Promega) was then added to each plate and following a 30 min incubation at room temperature, luciferase activity was quantified on a ViewLux CCD-based plate reader.
% is scaled to controls: 0 for no effect and ±100 for the full control effect; potency is read from the fitted curve at half-maximal effect.

Row | Structure (SMILES) | activity change, negative = inhibition | Potency
1 | CCc1ccc(NC(=O)CSc2nnc(-c3cnccn3)n2Cc2ccco2)cc1 | -6.25% (inactive) | –
2 | CC(C)CC(O)C1CCN(C(=O)CCc2nnc(-c3ccc4c(c3)OCO4)o2)CC1 (centres undefined) | -2.7% (inactive) | –
3 | CN(CC(=O)Nc1ccc(F)cc1)CC(=O)N1CCCCC1 | -11.1% (inactive) | –
4 | COc1ccc2oc(=O)cc(CN3CCOCC3)c2c1 | 0% (inactive) | –
5 | CSc1ncccc1C(=O)Nc1cccc(S(=O)(=O)N2CCOCC2)c1 | 13.4% (inactive) | –
6 | COCCN(CCOC)C(=S)Nc1ccccc1Cl | 6.84% (inactive) | –
7 | Cc1cccc(NC(=O)c2cccc(S(=O)(=O)N3CCCC3)c2)n1 | -4.45% (inactive) | –
8 | CCN(C(=O)COC(=O)CCC(=O)c1cccs1)C1CCCCC1 | 0% (inactive) | –
9 | Cc1cnc(C(=O)N2CCCC(N3CCN(c4ccccc4F)CC3)C2)cn1 (centres undefined) | 0.472% (inactive) | –
10 | CCc1nc2ccccc2c(C(=O)NCc2ccc(OC)cc2)c1C | -3.67% (inactive) | –
11 | Cc1ccc(/C=C2/SC(=S)N(CCC(=O)NCCCN3CCOCC3)C2=O)cc1 | 3.39% (inactive) | –
12 | C#CCOCCOCCOCCNc1nc(N2CCN(C(=O)[C@H](CCC(=O)O)n3cc(CN)nn3)CC2)nc(N2CCN(C(=O)[C@H](CCC(=O)O)n3cc(CN)nn3)CC2)n1 | 7.9% (inactive) | –
13 | O=C(Nc1ccccc1Cl)Nn1cnnc1 | 0.688% (inactive) | –
14 | CCc1ccccc1OCC(=O)Nc1ccc(C)c(S(=O)(=O)N2CCCCCC2)c1 | – | 20.6 µM (active)
15 | COc1ccc(C(=O)NC2CC2)cc1OC1CCN(C/C=C/c2ccccc2)CC1 | -8.27% (inactive) | –
16 | Cc1ccnc(N2CCCC(C(=O)Nc3cc(F)ccc3C)C2)n1 (centres undefined) | -12.3% (inactive) | –
17 | CCOc1ccc(NC(=O)CCC(=O)N/N=C/c2ccc([N+](=O)[O-])s2)cc1 | -21.4% (inactive) | –
18 | COc1cccc(CNC(=O)COc2cc(O)c3c(c2)OC(C)(C)CC3=O)c1 | -5.81% (inactive) | –
19 | Cc1cc(C)cc(OCC(=O)Nc2ccc(N3CCOCC3)cc2N2CCOCC2)c1 | – | 16.4 µM (active)
20 | Cc1ccc(S(=O)(=O)N(C)CC(=O)NCCc2c[nH]c3ccccc23)cc1 | – | 14.6 µM (active)
21 | CN(C(=O)CSc1nnc(-c2ccc3c(c2)OCO3)o1)C1CCS(=O)(=O)C1 (centres undefined) | 5.71% (inactive) | –
22 | CC(=O)N1c2ccc(S(=O)(=O)N3CCCC(C(=O)Nc4ccc(C)cc4C)C3)cc2CC1C (centres undefined) | -24.7% (inactive) | –
23 | O=C(OCC(=O)N1CCCCCC1)c1ccc(Cl)nc1 | 0.267% (inactive) | –
24 | COc1ccccc1C(=O)N(Cc1ccc(C)o1)C1CCS(=O)(=O)C1 (centres undefined) | 6.35% (inactive) | –
25 | CCOC(=O)N1CCN(C(=O)c2cc3c(-c4ccc(Cl)cc4)nn(C)c3s2)CC1 | -25.1% (inactive) | –

Row | Structure (SMILES) | activity change, negative = inhibition | Potency
26 | CC(C)(C)n1ncc2c(=O)n(Cc3ccc(Cl)cc3)cnc21 | – | 20.6 µM (active)
27 | CCOC(=O)N1CCN(CC(=O)Nc2ccc(F)cc2)CC1 | 15.5% (inactive) | –
28 | Cc1ccccc1C(=O)N1CCN(c2ccc(NC(=O)c3cccs3)cc2)CC1 | – | 9.2 µM (active)
29 | CCn1cc(C(=O)NCC2COc3ccccc3O2)c2cc(OC)c(OC)cc2c1=O (centres undefined) | – | 14.6 µM (active)
30 | CC(C)(C)c1cc(C(=O)N/N=C/c2ccc([N+](=O)[O-])s2)n[nH]1 | – | 5.17 µM (active)
31 | COc1ccc(CNc2ncnc3ccccc23)cc1 | – | 2.59 µM (active)
32 | Cc1ccc(S(=O)(=O)N2CCC(C(=O)NCCC3=CCCCC3)CC2)cc1C | 5.56% (inactive) | –
33 | O=C(OCC(=O)N1CCN(C(=O)c2ccco2)CC1)c1ccc(Cl)c(Cl)c1 | 11.7% (inactive) | –
34 | CCC(C)NC(=O)c1ccc(NC(=O)CC2SC(N3CCCCC3)=NC2=O)cc1 (centres undefined) | 12.6% (inactive) | –
35 | Cc1cccc(NC(=O)Nc2ccc(OCc3ccccc3)cc2)n1 | 14.9% (inactive) | –
36 | O=C(NCCN1CCOCC1)c1cccc(S(=O)(=O)Nc2ccc(F)cc2)c1 | 4.32% (inactive) | –
37 | COCCCNC(=O)CC1C[C@H](C(=O)N2CCCCC2)[C@@]2(CCc3ccccc3)c3[nH]c4ccccc4c3CCN2C1=O (some centres undefined) | 7.79% (inactive) | –
38 | COc1ccc(NC(=O)C2=NNC(=O)CC2)cc1S(=O)(=O)N1CCCCC1 | 0.964% (inactive) | –
39 | CCC(C)(C)n1nnnc1C(c1ccccc1OC)N1CCSCC1 (centres undefined) | 0.736% (inactive) | –
40 | O=C(O)c1ccccc1-c1ccccc1C(=O)Nc1cccc2ccccc12 | -3.68% (inactive) | –
41 | COc1ccc(Br)cc1CN(C)C(=O)C1CC(=O)N(C2CCCC2)C1 (centres undefined) | -4.6% (inactive) | –
42 | Cc1cc(-c2ccccc2)n2nc(C)c(-c3ccccc3)c2n1 | 29.7% (inactive) | –
43 | CCCNC(=O)CCc1c(C)nc2c(c(C)nn2-c2ccc(C)cc2)c1C | -24% (inactive) | –
44 | COc1ccccc1C(=O)NCCC(=O)NCC(c1ccco1)N1CCCCC1 (centres undefined) | 10.2% (inactive) | –
45 | COc1ccc(S(=O)(=O)N2CCN(C)CC2)c(C)c1 | 5.66% (inactive) | –
46 | O=C(CCl)Nc1cccc(CP(=O)(c2ccccc2)c2ccccc2)c1 | – | 14.6 µM (active)
47 | CC(NCC(=O)Nc1cc(Cl)cc(Cl)c1)c1ccccc1 (centres undefined) | -8.28% (inactive) | –
48 | Cc1ccccc1CNC(=O)CCC(=O)N1Cc2ccccc2Oc2ncccc21 | 13.4% (inactive) | –
49 | COc1ccc(-c2c(-c3cc(OC)cc(OC)c3)n(C)c3ccc(-c4ccn[nH]4)cc23)cc1 | – | 6.51 µM (active)

From PubChem BioAssay AID504467 (National Center for Advancing Translational Sciences (NCATS), 2011)
